DPM-DC inhibit: S. pneumoniae DPM-DC inhibitors, primary screen, biochemical, PK/LDH-coupled NADH fluorescence; 65,000 tested, 0.49% active; AID 556, 2006; diphosphomevalonate decarboxylase (Streptococcus pneumoniae D39); calls only at 10 µM; purified DPM-DC;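 active = the 320 compounds with the highest percent inhibition in the single-dose primary screen, excluding strongly autofluorescent ones, cut at about 32% in these data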;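 note: kinetic rate of NADH fluorescence loss reporting ADP formed by the decarboxylase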
Autofluor 339: intrinsic fluorescence of library compounds, ex339/em460 – biochemical, MLSMR library, data from DPM-DC assay, artefact control, profiling panel | compound autofluorescence, ex339/em460 nm, NADH buffer; stronger effect = higher value; 1 = no-compound wells, NADH background | fluorescence fold increase at 10 µM | 65,000 tested, 5.5% active;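 active = at 10 µM, mean starting fluorescence two-fold or more over control wells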;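 note: signal is the first read of a kinetic run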
Spn MK inh: S. pneumoniae MK inhibitors, primary screen, biochemical, PK/LDH-coupled NADH absorbance; 65,000 tested, 0.48% active; purified MK, PK/LDH-coupled NADH absorbance 340 nm; mevalonate kinase [Streptococcus pneumoniae D39]; inhibition, % at 10 µM; AID 555, 2006;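 active = ranked among the strongest by inhibition in the single 10 µM screen, a fixed top-ranked set picked for dose follow-up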
Abs 340nm: compound light absorbance at 340 nm, profiling panel, artefact control, biochemical, MLSMR library, data from PS, PMK, MK assays; compound absorbance at 340 nm, fold over control; fold change at 10 µM; 65,000 tested, under 10 active; AID 708, 2007;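 active = at 10 µM dose, initial 340 nm absorbance at least 2 fold that of control wells; inactive = change under 2 fold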;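 note: initial absorbance extrapolated from kinetic A340 decline of NADH oxidation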
PMK inhibit: S. pneumoniae PMK inhibitors, primary screen, biochemical, mevalonate pathway, pilot trial included | purified PMK, PK/LDH-coupled NADH absorbance 340 nm | AID 539, 2006 | 65,000 tested, 0.49% active | phosphomevalonate kinase (Streptococcus pneumoniae D39) | inhibition, % at 10 µM;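 active = top-ranked compounds by inhibition in the single 10 µM screen, taking a fixed number of the strongest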
NADH coupling: inhibitors of PK/LDH coupling enzymes, profiling panel, artefact control, biochemical, MLSMR library; IC50, µM (top dose mostly 10 µM); AID 774, 2007; 65,000 tested, 0.02% active; coupled PK/LDH NADH assays, four targets;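 active = single-dose screening hits from any of four coupled enzyme assays that gave an IC50 when retested across doses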;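 note: the DPM-DC format reads NADH fluorescence rather than 340 nm absorbance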
Large screens that a line does not name were inactive. Shown are actives, neighbours in structure and some others; about 6.5% of the full set was active somewhere.

CCCN1CC=C2C(C#N)=C(N)C(C#N)(C#N)C(c3cccc(OC)c3OC)C2C1 (stereo not given)	Autofluor 339 2.2
Cc1cc(C)c(S(=O)(=O)Nc2ccc[nH]c2=O)c(C)c1	none
N#CC1=C(N)C(C#N)(C#N)[C@H](c2ccoc2)[C@H]2CN(Cc3ccccc3)CC=C12	Autofluor 339 2.3
O=c1c(N2CCCCC2)coc2ccccc12	none
CCOC(=O)C(CCc1nnc(N)s1)C(=O)OCC	PMK inhibit 30
OC(COc1ccc2c(c1)OCO2)CN1CCc2ccccc2C1 (stereo not given)	none
COC(=O)c1[nH]c2ccc(C)cc2c1NC(=O)CN1CCN(c2ccccc2)CC1	Autofluor 339 2.1
O=C(COc1ccc(S(=O)(=O)NC2CCCCC2)cc1)NCc1ccccn1	none
CCOC(=O)c1sc(NC(=O)c2noc3c2CCCC3)c(C(=O)OCC)c1C	Autofluor 339 2.1 (not shown: DPM-DC inhibit)
Cc1cc(NCCN2CCOCC2)n2ncc(-c3ccc(Cl)cc3)c2n1	Autofluor 339 3.3 (not shown: DPM-DC inhibit)
c1cncc(-c2nc(Oc3ccc(-c4nnco4)cc3)c3c4c(sc3n2)CCCC4)c1	Autofluor 339 2.1 (not shown: DPM-DC inhibit)
CCOC(=O)C1CCN(S(=O)(=O)c2ccc(C(=O)OC)cc2)CC1	none
CCCOc1ccc(C2c3c(oc4ccccc4c3=O)C(=O)N2CCCN2CCOCC2)cc1 (stereo not given)	none
CCN1CCN(CC(=O)NC2CCCCC2)C(=O)C1=O	none
CCCOc1ccc2c3c(c(=O)oc2c1)CCCC3	Autofluor 339 3.8 (not shown: DPM-DC inhibit)
O=S(=O)(Nc1ccc(C(F)(F)F)cc1)c1cnc[nH]1	DPM-DC inhibit active
CC(C)(C)OC(=O)NCCCCCc1nnc(SCC(=O)Nc2cccc(Cl)c2)o1	none
CN(C)C(CNC(=O)CN1C(=O)NC2(CCc3ccccc32)C1=O)c1ccco1 (stereo not given)	none
CCOC(=O)c1c(C2COc3ccccc3O2)csc1NC(=O)c1ccco1 (stereo not given)	Autofluor 339 3.2
COC(=O)C1=C(C)NC(C)=C(C(=O)OC)C1c1ccc(NC(C)=O)cc1	Autofluor 339 2.08
CCOc1cc2[nH]c(=O)n(Cc3cccc(OC)c3)c(=O)c2cc1OCC	Autofluor 339 2
CCOC(=O)c1cccc(NC(=O)c2cccs2)c1	none
CCCCN(CCCC)CCn1cnc2c([nH]c3ccc(OC)cc32)c1=O	Autofluor 339 2.3 (not shown: DPM-DC inhibit)
O=C(Nc1sc2c(c1C(=O)NC1CCCCC1)CCC2)c1ccco1	Autofluor 339 3.6 (not shown: DPM-DC inhibit)
Cc1nnc(NS(=O)(=O)c2ccc(N)cc2)s1	none
C[C@@H]1C[C@H](O)c2cc(Cl)ccc2N1	none
COc1cccc(C2C(C(=O)OCc3ccccc3)=C(C)Nc3ncnn32)c1OC (stereo not given)	none
CC1(C)CC(=O)c2cc(OCC(=O)NCc3cccnc3)ccc2O1	Autofluor 339 5.14 (not shown: DPM-DC inhibit)
O=C1NCCN1C(=O)C12CC3CC(CC(C3)C1)C2	none
COC(=O)C(CC(C)C)Oc1ccc2c(C)cc(=O)oc2c1 (stereo not given)	none
Cc1ccc(C2c3sc(=O)[nH]c3SC3C(=O)NC(=O)C32)cc1 (stereo not given)	none
CCOc1ccc(N2CC(C(=O)OC)CC2=O)cc1 (stereo not given)	DPM-DC inhibit active
Cc1ccc(-n2nc(C)c3c(C)c(CCC(=O)NCc4ccco4)c(C)nc32)cc1	Autofluor 339 2.2 (not shown: DPM-DC inhibit)
CCN=C(NCC)SC1CC(=O)N(c2cccc(OCC)c2)C1=O (stereo not given)	none
N#Cc1c(N)nc2c(c1-c1ccncc1)CCCCC2	none
CC(C)(O)c1cn(-c2nonc2N)nn1	none
CCc1c(C)c2cc(Cl)c(O)c(CN3CCCCC3)c2oc1=O	Autofluor 339 2.33 (not shown: DPM-DC inhibit)
Cc1cc2c(cc1C)NC(CC(=O)NCc1ccccc1)C(=O)N2 (stereo not given)	Autofluor 339 2.1 (not shown: DPM-DC inhibit)
Cc1noc(C)c1COC(=O)COc1ccc2c(C)cc(=O)oc2c1	none
c1ccc(Cn2nnc3c(Nc4ccc5c(c4)OCO5)nc(C4CC4)nc32)cc1	Autofluor 339 3.7 (not shown: DPM-DC inhibit)
CCOC(=O)N1CCN(C(=O)CCc2c(C)nc3c(c(C)nn3-c3ccc(C)c(C)c3)c2C)CC1	DPM-DC inhibit active, Autofluor 339 2.6
Cc1cccc(-c2c3c(=O)n(C)c(=O)n(C)c3cn2CC2CCCO2)c1 (stereo not given)	none
Cc1c2c(nc3c(C(=O)NC4CCCC4)cnn13)CCCC2	Autofluor 339 4.9 (not shown: DPM-DC inhibit)
COc1ccc(S(=O)(=O)Nc2cc(C(=O)NCCC(C)C)ccc2N2CCOCC2)cc1	none
COC(=O)C1=CN(CC2CCCO2)C=C(C(=O)OC)C1c1cc(OC)c(OC)c(OC)c1 (stereo not given)	Autofluor 339 2.1 (not shown: DPM-DC inhibit)
COC(=O)C1(C)NC(=O)c2ccccc2N1 (stereo not given)	Autofluor 339 2.08 (not shown: DPM-DC inhibit)
CN1CCN(c2nc(-c3cccs3)cc(C(F)(F)F)n2)CC1	none
CCCCN(C)C(=O)c1oc2ccc(S(=O)(=O)N3CCCCCC3)cc2c1C	none
O=C(Nc1scc(-c2ccc(F)cc2)c1C(=O)O)c1ccco1	none
O=C(NCc1ccccc1)N(Cc1cc2cc3c(cc2[nH]c1=O)OCO3)CC1CCCO1 (stereo not given)	Autofluor 339 3.7 (not shown: DPM-DC inhibit)
CC(=O)Nc1nonc1NC(=O)CSc1nc2ccccc2o1	none
COc1cc2c(=O)n(CCCN3CCOCC3)c(=S)[nH]c2c(OC)c1OC	none
CCOC(=O)c1c(NC(=O)COC)sc2c1CCCC2	none
COC(=O)CNC(=O)COC(=O)c1cc(Cl)cc(Cl)c1N	Autofluor 339 3.4 (not shown: DPM-DC inhibit)
Cc1ccc(C2C3=C(CC(C)(C)CC3=O)N(CCN3CCOCC3)C3=C2C(=O)CC(C)(C)C3)cc1	DPM-DC inhibit active, Autofluor 339 3.8
O=C(NS(=O)(=O)c1ccc2c(c1)OCCO2)c1ccccc1	none
CCOC(=O)N1CCN(C(=O)CSc2nc3c(cnn3-c3ccc(Cl)cc3)c(=O)[nH]2)CC1	none
Cc1cc(-c2ccccc2)n2ncc(C#N)c2n1	Autofluor 339 2.1 (not shown: DPM-DC inhibit)
Cc1ccc(OCC(=O)Nc2ccc(O)c(-c3nc4ccccc4o3)c2)cc1	none (not shown: DPM-DC inhibit)
CC1CN(C2CCN(C(=O)c3ccccc3Cl)CC2)CC(C)O1 (stereo not given)	Spn MK inh 41
COc1ccc(CC(=O)Nc2ccc(N3CCN(c4ccc(OC)cc4)CC3)c(C#N)c2)cc1	Autofluor 339 2.16
CCOc1ccc2[nH]c(=O)c(CN(Cc3cccs3)Cc3nnnn3C(C)(C)C)cc2c1	Autofluor 339 2.4
O=C(O)c1cc(NCc2cccs2)ccc1N1CCOCC1	Autofluor 339 2.39
CCOC(=O)c1ccc(NC(=O)N2CCN(Cc3cccc(F)c3)CC2)cc1	none
